Only some compounds are listed: those with a hit (about 9.2% of all), similar ones and a draw of the others.
Rab9 prom act: activates the Rab9 promoter. Huh7 Rab9 promoter-luciferase reporter, luminescence, 24 h. Potency, µM (titrated, usually from 9.22 µM), inactives show top-dose activation, negative = inhibition, actives largely listed as activators. hit rate 2.8% among 320,000; further: % of control where 0% means no effect; nearly all actives have a fitted effect of over 60% in size
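Rab9 promoter-driven luciferase in stably transfected Huh7 cells; 1500 cells/well rested 2 h, exposed to compound in DMSO for 24 h at 37 °C, 5% CO2. Luminescence read 10 min after adding luciferase reagent at ambient temperature.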
SMN2 splice enh: enhancers of SMN2 splice variant expression. Potency, µM (titrated, usually from 46.1 µM), for the others: at the top dose activity change, positive = activation, hits mostly activators. AID 1458. hit rate 2.8% among 210,000. HEK293 SMN2-luciferase splicing reporter, luminescence, 30-36 h; further: % of control where 0% means no effect; nearly all actives have a fitted effect of over 55% in size
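HEK293 cells carry an SMN2 minigene-luciferase reporter in which exon 7 inclusion puts luciferase in frame. Cells were seeded at 2000 cells/well, attached for 10-12 hours, then exposed to compounds for 30-36 hours at 37C before ONE-Glo luminescence.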
ELG1 repair inh: blocks ELG1-dependent DNA repair in HEK293T cells; HEK293T ELG1-luciferase reporter, luminescence, 16 h; DNA damage induced by 5-fluorouridine; hit rate 2.3% among 330,000; Potency, µM (doses to about 46.1 µM), for inactives: top-dose activity change, negative = inhibition, hits mostly inhibitors; further: on the % scale 0 is the no-effect control and ±100 the full control effect; nearly all actives have a fitted effect of over 55% in size
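5-Fluorouridine DNA damage + compound/DMSO, 2,000 cells/well, 16 h, 37 °C/5% CO2. ONE-Glo, 30 min RT, luminescence. Readout = decrease in reporter signal.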
NPC1 promoter act: activators of NPC1 promoter. Huh7 NPC1 promoter luciferase reporter, 24 h. Potency, µM (top dose mostly 9.22 µM), without a hit: top-dose activation, most hits filed as activators. hit rate 2.4% among 320,000; further: % of control where 0% means no effect; nearly all actives have a fitted effect of over 60% in size
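Huh7 cells stably carrying NPC1 promoter–luciferase, plated in Opti-MEM with 10% FBS for 2 h, were exposed to compound in DMSO for 24 h at 37 °C; luciferase reagent was added for 10 min and luminescence read.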
FLuc modulator: counter-screen for miR-21 project: firefly luciferase inhibitors or activators; P08659; purified FLuc, Km substrates, luminescence inhibition; Potency, µM (titrated, usually from 57.5 µM), inactives show at the top dose activity change, negative = inhibition, most hits filed as inhibitors; hit rate 6.9% among 360,000;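 further: plate controls were vehicle for no effect and reference inhibitor for full effect; nearly all actives have a fitted effect of over 55% in size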
Target sequence (P08659 whole entry, looked up): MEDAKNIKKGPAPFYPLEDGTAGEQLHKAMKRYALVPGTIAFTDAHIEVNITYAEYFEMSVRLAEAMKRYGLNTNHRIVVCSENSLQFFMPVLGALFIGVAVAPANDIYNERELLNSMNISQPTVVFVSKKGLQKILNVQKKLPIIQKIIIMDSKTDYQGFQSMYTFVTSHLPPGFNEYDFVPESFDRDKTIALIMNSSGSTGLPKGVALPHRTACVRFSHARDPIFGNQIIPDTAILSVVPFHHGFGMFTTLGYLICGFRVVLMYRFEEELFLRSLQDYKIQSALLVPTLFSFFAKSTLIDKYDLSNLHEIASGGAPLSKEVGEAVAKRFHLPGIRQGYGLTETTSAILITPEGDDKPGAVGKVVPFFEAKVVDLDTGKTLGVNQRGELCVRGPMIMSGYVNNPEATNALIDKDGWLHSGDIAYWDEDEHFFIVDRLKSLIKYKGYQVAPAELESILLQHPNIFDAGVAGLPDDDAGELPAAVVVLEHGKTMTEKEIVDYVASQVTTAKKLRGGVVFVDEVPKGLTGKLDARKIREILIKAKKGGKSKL
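Purified P. pyralis luciferase (10nM final) with 10uM D-luciferin and 10uM ATP (Km levels) in 50mM Tris acetate pH 7.5, 10mM Mg acetate, 0.01% Tween-20, 0.05% BSA; qHTS 6-point titration, ~60 µM downward; luminescence read.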
ELG1 genotox: inducers of genotoxicity in HEK293T ELG1-luciferase cells; HEK293T ELG1-luciferase reporter, luminescence, 16 h; hit rate 1.3% among 330,000; AID 504466; Potency, µM (highest dose often 46 µM), for inactives: top-dose activity change, positive = activation, usual class: activators; further: % of control where 0% means no effect; nearly all actives have a fitted effect of over 60% in size
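HEK293T cells expressing luciferase-tagged ELG1 were treated with compound or DMSO for 16 hr at 37°C. Luciferase activity was then read after 30 min with ONE-Glo at room temperature; rising signal flags genetic stress.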
Starred values were filed as active, the others as inactive; ? = inconclusive; · = no result given; [ ] = another dose, or the depositor's remark. The call rests on the fitted dose curve; in most records, active means well fitted curve in the direction sought with a large enough effect; inconclusive means small, poorly fitted or top-dose-only effect, or another doubt; inactive means no such curve, though single readings can be large; an effect the other way counts as inactive or inconclusive. Potency means the concentration at half of the fitted maximal effect.

SMILES	Rab9 prom act	SMN2 splice enh	ELG1 repair inh	NPC1 promoter act	FLuc modulator	ELG1 genotox
CC(C)(C)OC(=O)NCCC(=O)N/N=C/c1ccc2nccnc2c1	-3%	·	2%	-3%	-6%	0%
CC[C@@]1(C(=O)OC)N[C@H](CN(C)S(=O)(=O)c2ccc(F)cc2)[C@@H]2C(=O)N(C)C(=O)[C@@H]21	·	·	3%	·	·	2%
O=C(CCc1ccc(S(=O)(=O)N2CCOCC2)cc1)Nc1nc(COc2ccccc2)cs1	-25%	-65%	21µM*	-12%	?	-15%
O=C(CN1C(=O)NC(c2ccccc2)(c2ccccc2)C1=O)NCc1ccco1	·	·	3%	·	·	0%
CCOc1ccc(N2CC(NC(=O)c3ccco3)CC2=O)cc1 (stereo not drawn)	·	·	·	·	-2%	·
O=C(CSc1nc(-c2ccccc2)no1)N1CCCCC1	·	25%	·	·	24µM*	·
CC(=O)Nc1ccc(/C=N/NC(=O)c2cc3ccccc3nc2C)cc1	-2%	7%	?	-1%	-18%	1%
CCOc1ccccc1NC(=O)Nc1cc(C(=O)NCc2ccc(C)cc2)ccc1N1CCCC1	·	·	·	·	-2%	·
O=C(NN=Cc1ccc(N2CCOCC2)s1)c1ccc([N+](=O)[O-])cc1	·	·	9.2µM*	·	·	-9%
COc1cc(-c2nnc(SCC(=O)NC(C)C)o2)cc(OC)c1OC	·	·	·	·	3%	·
CC(OC(=O)Cn1[nH]c(=O)c2ccccc2c1=O)C(=O)Nc1ccc(F)cc1Cl (stereo not drawn)	0%	·	25%	9%	2%	0%
Cc1cc(C)cc(NS(=O)(=O)c2ccc3c(c2)NC(=O)C(C)S3)c1 (stereo not drawn)	·	·	·	·	1%	·
CCOc1ccccc1CN1CCc2nc(Nc3ccc4c(c3)OCCO4)ncc2C1	·	·	·	·	-19%	·
C=CCNC(=O)C1CCN(c2cc(C)nc(-c3ccccc3)n2)CC1	-3%	21%	-22%	-3%	1%	-4%
C/C(=N\NC(=O)c1ccn(C)n1)c1cccc(NC(=O)c2ccncc2)c1	-5%	-5%	?	0%	15µM*	-1%
COc1ccc(-c2nnc(-c3ccc(N(C)C)cc3)o2)cc1	·	25%	·	·	2.1µM*	·
COc1ccc(NC(=O)c2ccc(Br)o2)cc1	?	14µM*	?	?	9.5µM*	?
Cc1ccc(-c2nnc(N3CCCCCC3)c3ccccc23)cc1	9%	·	-3%	15%	19µM*	1%
CN1CCN(c2ccccc2NC(=S)NC(=O)c2cc3ccccc3o2)CC1	4%	·	11%	0%	0%	0%
CC1Sc2ccc(S(=O)(=O)CCC(=O)N3CCN(c4cccc(Cl)c4)CC3)cc2NC1=O (stereo not drawn)	-13%	·	13µM*	-3%	2%	-18%
CCC1(CC)Nc2ccccc2C(=O)N1c1ccc(OC)cc1	2.5µM*	·	?	2µM*	11µM*	?
O=C(NCCCCc1ccccc1)C1CCCC1	11%	·	12%	-1%	-11%	0%
CC(C)(C)n1ncc2c(=O)n(Cc3cc(F)c(F)cc3Cl)cnc21	·	·	·	·	-1%	·
CCOc1ccc(N(CC)S(=O)(=O)N2CCCC(C(=O)NCc3ccccc3Cl)C2)cc1 (stereo not drawn)	·	·	·	·	-14%	·
CN(Cc1ccsc1)C(=O)CCc1nnc(Cc2c[nH]c3ccccc23)o1	-2%	·	11%	-2%	-13%	3%
SMILES	Rab9 prom act	SMN2 splice enh	ELG1 repair inh	NPC1 promoter act	FLuc modulator	ELG1 genotox
COc1ccc(Nc2nc(-c3cccc(OC)c3O)nc3ccccc23)cc1	13%	·	?	?	3.8µM*	-5%
O=C(Nc1cccc(-c2nc3cc(Cl)ccc3o2)c1)C1CCCO1 (stereo not drawn)	16%	25µM*	?	9%	-8%[2.3 µM]	6%
COc1ccc(Cl)cc1NC(=O)CSc1nc2ccccc2nc1N1CCCCC1	·	1%	·	·	-7%	·
CC(C)c1ccc(NC(=O)c2cc3sc(Cl)cc3n2C)cc1	·	-11%	·	·	3.4µM*	·
Cc1ccc(C)c(S(=O)(=O)N2CCN(C(=O)CCCc3c[nH]c4ccccc34)CC2)c1	1%	·	?	1%	6%	-22%
CCC(C)NC(=O)c1ccc(NS(=O)(=O)c2ccc3[nH]c(=O)[nH]c3c2)cc1 (stereo not drawn)	1%	·	?	13%	17µM*	?
CCCCNS(=O)(=O)c1ccc2nc(SCC(=O)Nc3sccc3C#N)[nH]c2c1	0%	-10%	16µM*	0%	?	-24%
O=C(Nc1cccc(/C=C/c2ccccn2)c1)c1cc(Cl)ccn1	2.8µM*	·	?	?	19µM*	?
CC(C)(CNC(=O)C1CCN(S(=O)(=O)c2cc([N+](=O)[O-])ccc2Cl)CC1)N1CCOCC1	3%	·	?	-1%	0%	0%
CC(=O)Nc1cccc(-c2csc(Nc3ncccn3)n2)c1	1.6µM*	3.5µM*	?	3.2µM*	2.1µM*	?
O=S(=O)(NC1CCc2ccccc21)c1ccc(S(=O)(=O)N2CCCC2)cc1 (stereo not drawn)	-2%	-33%	26µM*	-1%	3%	-18%
